# Reference: PubChem BioAssay (NCATS)
# Inconclusive results are not listed. A call without a number means that no potency is given here. The source made the active and inactive calls. Unless noted, calls follow the shape of the dose curve; as a rule, active = well fitted curve in the direction sought with a large enough effect; inconclusive = small, poorly fitted or top-dose-only effect, or another doubt; inactive = no such curve, though single readings can be large; an effect the other way counts as inactive or inconclusive.
# Columns and labels:
# [1] = Cytometric Cell-Based qHTS for Inhibitors of the mTORC1 Signaling Pathway in MEF (Tsc2-/-, p53-/-) Cells (AID 2660); conditions: mTORC1 pathway cytometry; series mostly up to 38.3 µM;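 also: percent of cells above a phospho-rpS6 to PI ratio cutoff in each well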
# Method in brief: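 Tsc2-/-, p53-/- MEFs (empty vector) exposed to compound 24 h at 37 C, fixed, stained with Alexa-488 anti-phospho-rpS6 Ser235/236 and propidium iodide. Acumen laser scanning; phospho-S6/PI ratio thresholded against 7.5 nM rapamycin, reported as % positive cells.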
# [2] = High Content Imaging Cell-Based qHTS for Inhibitors of the mTORC1 Signaling Pathway in MEF (Tsc2-/-, p53-/-) Cells (AID 2666); conditions: at 38.3 µM (top of the series);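 also: percent of cells scored positive for phospho-rpS6 Ser235/236 immunostaining by imaging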
# Method in brief: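 Cells were plated, dosed with compound after 24 hrs, and incubated another 24 hrs at 37 degree Celsius. Fixed cells were immunostained for phospho-rpS6 Ser235/236 and counterstained, and the normalized signal was scored as % active cells against rapamycin and DMSO controls.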
# [3] = High Content Imaging Cell-Based qHTS for Inhibitors of the mTORC1 Signaling Pathway in MEF Cells (AID 2667); conditions: series mostly up to 38.3 µM;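 also: Tsc2-/- p53-/- MEFs stably re-expressing wild-type Tsc2 exposed 24 h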
# Method in brief: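 Immunofluorescence for rpS6 phosphorylation in MEFs of Tsc2-/-, p53-/- background rescued with WT Tsc2. Compound exposure lasted 24 hrs. Inhibition was scored against rapamycin-treated control wells.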
# [4] = Cytometry Cell-Based qHTS for Inhibitors of the mTORC1 Signaling Pathway in MEF cells (AID 2668); conditions: mTORC1 pathway readout; series mostly up to 38.3 µM;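 also: Tsc2-/- p53-/- mouse embryonic fibroblasts stably re-expressing wild-type Tsc2; percent cells positive for phospho-rpS6 Ser235/236 relative to propidium iodide stain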
# Method in brief: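 MEFs (Tsc2-/-, p53-/- stably expressing WT Tsc2) treated 24 h at 37 degree Celsius, fixed, stained with Alexa-488 anti-phospho-rpS6 Ser235/236 and propidium iodide; Acumen laser scanning. Reported as % positive cells, phospho-S6 normalized to PI.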
# [5] = biological target: Ubiquitin carboxyl-terminal hydrolase 2 (Homo sapiens) (UniProt O75604); test: qHTS Validation Assay for Inhibitors of Ubiquitin-specific Protease USP2a Using CHOP2 as the Reporter (AID 463106); conditions: USP2a cleavage of CHOP2 reporter, enzymatic; series mostly up to 38.3 µM
# Sequence of Ubiquitin carboxyl-terminal hydrolase 2 (Homo sapiens) (O75604 whole entry, looked up): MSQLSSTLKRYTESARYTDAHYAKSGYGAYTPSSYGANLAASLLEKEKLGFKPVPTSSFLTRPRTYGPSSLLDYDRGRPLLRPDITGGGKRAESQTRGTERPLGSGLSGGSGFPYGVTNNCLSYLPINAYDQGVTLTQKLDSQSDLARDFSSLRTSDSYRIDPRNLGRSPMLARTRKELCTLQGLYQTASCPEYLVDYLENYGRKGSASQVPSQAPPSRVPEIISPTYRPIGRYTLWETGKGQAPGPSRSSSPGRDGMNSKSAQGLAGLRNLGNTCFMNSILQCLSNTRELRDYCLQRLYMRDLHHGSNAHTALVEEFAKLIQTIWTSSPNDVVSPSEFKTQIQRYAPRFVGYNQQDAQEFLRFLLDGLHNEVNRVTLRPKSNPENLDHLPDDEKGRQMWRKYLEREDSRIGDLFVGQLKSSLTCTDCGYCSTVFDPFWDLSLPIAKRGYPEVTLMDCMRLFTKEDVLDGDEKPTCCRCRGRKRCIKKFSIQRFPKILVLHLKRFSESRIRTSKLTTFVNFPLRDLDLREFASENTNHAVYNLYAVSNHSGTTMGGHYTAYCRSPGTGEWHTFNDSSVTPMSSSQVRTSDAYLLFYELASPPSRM
# Method in brief: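 10nM USP2 core + cpd, 30min RT; add 25nM Ub-CHOP2/25nM substrate; 60min RT; FI 485/531nm. Buffer Tris pH 8.0, CaCl2, BME, CHAPS. Norm. to NEM = 100% inhibition; time-zero read flags fluorescent artifacts.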
# [6] = biological target: DNA polymerase III PolC-type (Bacillus subtilis (strain 168)) (UniProt P13267); test: qHTS Validation Assay for the Inhibitors of DNA Replication in Gram-Positive Bacteria (AID 485295); conditions: Gram-positive bacterial DNA replication assay; series mostly up to 57.1 µM;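 also: PicoGreen fluorescence of double-stranded DNA made on primed circular M13 template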
# Sequence of DNA polymerase III PolC-type (Bacillus subtilis (strain 168)) (P13267 whole entry, looked up): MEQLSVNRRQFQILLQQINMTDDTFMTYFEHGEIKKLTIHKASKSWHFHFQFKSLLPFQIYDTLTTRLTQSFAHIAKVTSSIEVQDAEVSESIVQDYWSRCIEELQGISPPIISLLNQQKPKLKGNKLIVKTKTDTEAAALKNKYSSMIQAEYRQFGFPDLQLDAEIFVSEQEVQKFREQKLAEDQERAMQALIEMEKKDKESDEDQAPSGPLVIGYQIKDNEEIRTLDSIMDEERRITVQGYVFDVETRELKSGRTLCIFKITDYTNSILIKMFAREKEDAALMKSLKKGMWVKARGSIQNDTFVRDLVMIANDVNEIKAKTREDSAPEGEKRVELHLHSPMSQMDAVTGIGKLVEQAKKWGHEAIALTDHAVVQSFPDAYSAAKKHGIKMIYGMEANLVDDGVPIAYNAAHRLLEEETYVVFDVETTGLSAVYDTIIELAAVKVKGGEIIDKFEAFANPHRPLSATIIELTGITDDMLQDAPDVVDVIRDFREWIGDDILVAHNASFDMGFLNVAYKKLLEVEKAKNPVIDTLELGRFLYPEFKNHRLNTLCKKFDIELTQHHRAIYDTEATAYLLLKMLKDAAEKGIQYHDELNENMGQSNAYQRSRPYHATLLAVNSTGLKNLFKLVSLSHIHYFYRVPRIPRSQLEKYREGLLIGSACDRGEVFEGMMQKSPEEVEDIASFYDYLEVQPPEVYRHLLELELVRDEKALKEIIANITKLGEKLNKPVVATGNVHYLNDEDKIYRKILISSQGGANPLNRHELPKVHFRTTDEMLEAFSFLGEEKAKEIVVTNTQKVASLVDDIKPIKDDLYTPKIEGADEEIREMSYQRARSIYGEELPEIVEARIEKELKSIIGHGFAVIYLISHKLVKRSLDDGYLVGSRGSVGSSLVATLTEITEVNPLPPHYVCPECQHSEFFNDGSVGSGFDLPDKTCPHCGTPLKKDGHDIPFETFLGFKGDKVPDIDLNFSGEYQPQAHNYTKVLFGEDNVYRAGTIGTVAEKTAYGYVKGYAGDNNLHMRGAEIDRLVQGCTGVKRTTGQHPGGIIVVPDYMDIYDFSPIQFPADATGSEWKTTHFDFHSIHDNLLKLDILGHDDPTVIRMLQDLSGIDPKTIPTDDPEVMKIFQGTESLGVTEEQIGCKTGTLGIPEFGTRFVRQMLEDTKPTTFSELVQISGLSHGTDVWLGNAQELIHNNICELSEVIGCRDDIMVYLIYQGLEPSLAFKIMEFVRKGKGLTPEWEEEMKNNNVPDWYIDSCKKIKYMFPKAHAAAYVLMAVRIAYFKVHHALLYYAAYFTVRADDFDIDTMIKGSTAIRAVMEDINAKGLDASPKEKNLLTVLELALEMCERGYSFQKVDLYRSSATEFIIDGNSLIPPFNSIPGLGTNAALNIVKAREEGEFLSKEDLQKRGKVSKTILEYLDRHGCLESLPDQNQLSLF
# Method in brief: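 Reconstituted B. subtilis Pol III holoenzyme (PolC, beta clamp, SSB, primase) preincubated with compound, then M13Gori single-stranded circular template with dNTPs/NTPs added; room temperature reaction. Stopped with EDTA/PicoGreen; dsDNA fluorescence read, EDTA as full-inhibition control.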
# [7] = biological target: Tumor susceptibility gene 101 protein (Homo sapiens) (UniProt Q99816); test: qHTS Validation Assay for Iinhibitors of HIV-1 Budding by Blocking the Interaction of PTAP/TSG101 (AID 485342; calls by dose curve); conditions: TSG101-PTAP binding, fluorescence polarization, 4-point titration; series mostly up to 115 µM
# Sequence of Tumor susceptibility gene 101 protein (Homo sapiens) (Q99816 whole entry, looked up, the tested form may be a part): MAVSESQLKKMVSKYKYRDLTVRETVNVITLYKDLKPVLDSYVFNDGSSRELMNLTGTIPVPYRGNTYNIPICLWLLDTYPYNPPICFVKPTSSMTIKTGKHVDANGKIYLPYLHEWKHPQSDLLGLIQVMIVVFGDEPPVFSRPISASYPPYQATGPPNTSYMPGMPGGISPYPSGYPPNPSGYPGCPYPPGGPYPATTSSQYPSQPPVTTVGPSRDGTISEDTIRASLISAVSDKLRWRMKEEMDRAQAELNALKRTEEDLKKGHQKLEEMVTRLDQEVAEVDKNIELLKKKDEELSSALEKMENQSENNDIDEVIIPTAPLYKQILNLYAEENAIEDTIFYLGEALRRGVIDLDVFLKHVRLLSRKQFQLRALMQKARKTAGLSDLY
# Method in brief: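 Tsg101 binding domain (10 uM) with FITC-labeled PTAP peptide (50 nM) in HEPES pH 7.5 buffer, 20 min at r.t. with compounds. Binding measured by fluorescence polarization.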
# [8] = qHTS Validation Assay to Find Inhibitors of Chronic Active B-Cell Receptor Signaling (AID 485345; active = well fitted curve in the direction sought with a large enough effect in the main read-out, with a control signal flat, not every such curve was filed as active); conditions: ABC-DLBCL cells, chronic BCR signaling reporter, CBG luciferase; series mostly up to 46.1 µM
# Method in brief: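 Read-out: ratio of filter-corrected green (IkappaBalpha fusion) to red (native) luciferase signal in doxycycline-induced TMD8 cells after 4 h at 37C. Titration spanned 46 uM–3 nM; Data were normalised to basal cells and 10 uM MG-132 wells.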
# [9] = biological target: Beta-2 adrenergic receptor (Homo sapiens) (UniProt P07550); test: qHTS validation assay of beta-arrestin-biased ligands of beta2-adrenergic receptor (AID 485366); conditions: cell-based beta-arrestin recruitment to ADRB2, qHTS; series mostly up to 46.1 µM
# Sequence of Beta-2 adrenergic receptor (Homo sapiens) (P07550 whole entry, looked up): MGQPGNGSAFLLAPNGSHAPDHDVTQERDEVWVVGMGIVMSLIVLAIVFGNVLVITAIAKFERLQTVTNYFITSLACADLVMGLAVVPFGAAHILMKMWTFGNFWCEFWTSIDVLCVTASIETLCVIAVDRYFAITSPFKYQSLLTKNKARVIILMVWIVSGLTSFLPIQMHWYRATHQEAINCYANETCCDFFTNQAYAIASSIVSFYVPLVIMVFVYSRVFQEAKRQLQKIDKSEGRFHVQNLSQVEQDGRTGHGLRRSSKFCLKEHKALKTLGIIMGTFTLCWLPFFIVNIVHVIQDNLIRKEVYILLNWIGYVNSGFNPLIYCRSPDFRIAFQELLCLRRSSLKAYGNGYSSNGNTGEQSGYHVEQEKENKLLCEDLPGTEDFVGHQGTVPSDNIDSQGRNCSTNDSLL
# Method in brief: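 Tango cells expressing recombinant beta2-AR and beta-arrestin with tTA-driven luciferase, in DMEM with 1% FBS. Compounds were titrated up to 46 microM for 18 hr at 37 degrees C. Luminescence was read 15 min after substrate; curves were fitted and class-assigned.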
# [10] = biological target: ATP-dependent 6-phosphofructokinase (Trypanosoma brucei brucei) (UniProt O15648); test: qHTS Validation Assay to Find Inhibitors of T. brucei phosphofructokinase (AID 485368); conditions: T. brucei PFK enzyme assay, qHTS 7-point titration; at 57.5 µM (top of the series)
# Sequence of ATP-dependent 6-phosphofructokinase (Trypanosoma brucei brucei) (O15648 whole entry, looked up): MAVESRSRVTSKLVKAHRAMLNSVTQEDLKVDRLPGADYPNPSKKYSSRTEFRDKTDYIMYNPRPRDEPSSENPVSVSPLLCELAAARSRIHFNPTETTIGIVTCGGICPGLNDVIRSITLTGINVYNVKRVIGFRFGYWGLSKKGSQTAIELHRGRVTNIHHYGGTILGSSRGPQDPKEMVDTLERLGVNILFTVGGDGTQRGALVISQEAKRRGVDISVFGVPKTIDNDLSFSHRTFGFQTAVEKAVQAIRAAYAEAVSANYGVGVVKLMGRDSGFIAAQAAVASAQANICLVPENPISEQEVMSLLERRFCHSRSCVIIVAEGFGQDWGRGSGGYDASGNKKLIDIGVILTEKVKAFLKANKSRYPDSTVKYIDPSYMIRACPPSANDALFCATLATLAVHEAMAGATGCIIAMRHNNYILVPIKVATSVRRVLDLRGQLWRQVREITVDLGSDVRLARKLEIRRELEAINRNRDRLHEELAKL
# Method in brief: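 Activity was read as ADP production by luminescence (ADP-Glo) after 45 min at room temperature. The enzyme was 1.25nM PFK in 0.1M TEA pH 8.0 with 0.5 mM F6P, 0.1mM ATP and 5 mM MgCl2. Compounds were titrated up to 57 uM and % activity normalized to no-enzyme and full-enzyme controls.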
# [11] = biological target: Thioredoxin reductase 1, cytoplasmic (Rattus norvegicus) (UniProt O89049); test: qHTS Assay for Substrates of Mammalian Selenoprotein Thioredoxin Reductase 1 (TrxR1) (AID 488772); conditions: purified TrxR1, NADPH consumption substrate assay; series mostly up to 57.1 µM;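 also: NADPH fluorescence in the first read after selenite addition and not the 8 min delta; a drop in NADPH fluorescence below the no-compound background marks a TrxR1 substrate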
# Sequence of Thioredoxin reductase 1, cytoplasmic (Rattus norvegicus) (O89049 whole entry, looked up): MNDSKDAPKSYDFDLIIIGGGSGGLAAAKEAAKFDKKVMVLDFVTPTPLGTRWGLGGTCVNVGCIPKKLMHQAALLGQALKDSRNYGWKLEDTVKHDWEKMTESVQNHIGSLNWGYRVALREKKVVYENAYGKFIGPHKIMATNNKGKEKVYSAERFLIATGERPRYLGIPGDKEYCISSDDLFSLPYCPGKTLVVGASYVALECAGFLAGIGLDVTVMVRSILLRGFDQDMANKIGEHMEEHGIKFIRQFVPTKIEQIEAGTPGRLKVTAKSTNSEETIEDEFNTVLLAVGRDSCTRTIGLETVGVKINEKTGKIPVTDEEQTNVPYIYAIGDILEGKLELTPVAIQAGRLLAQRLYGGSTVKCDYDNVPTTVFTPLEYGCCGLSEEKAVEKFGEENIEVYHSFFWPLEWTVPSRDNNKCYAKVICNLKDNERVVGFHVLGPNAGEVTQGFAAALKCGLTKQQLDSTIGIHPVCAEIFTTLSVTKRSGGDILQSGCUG
# Method in brief: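 Quantitative HTS in Tris-HCl buffer at pH 7.5 with EDTA and Tween-20, using rat TrxR1, 400 uM NADPH and 400 uM selenite (final). A fall in initial NADPH fluorescence relative to background marked substrate behaviour.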
# [12] = biological target: Thioredoxin reductase 1, cytoplasmic (Rattus norvegicus) (UniProt O89049); test: qHTS Assay for Inhibitors of Mammalian Selenoprotein Thioredoxin Reductase 1 (TrxR1) (AID 488773); conditions: purified TrxR1 enzyme activity; series mostly up to 57.1 µM;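 also: drop in NADPH fluorescence over an 8 min run after selenite addition; nearly all actives have a fitted effect of over 40% in size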
# Method in brief: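 Steps: enzyme (90 nM) plus NADPH (400 uM final), 5 min at ~22 deg C; compound added, 15 min; selenite (400 uM final) added; fluorescence followed for 8 min. Concentration-response curves derived from the normalized delta values.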
# [13] = biological target: Flap endonuclease 1 (Homo sapiens) (UniProt P39748); test: qHTS Validation Assay for the Inhibitors of Human Flap endonuclease 1 (FEN1) (AID 488816); conditions: FEN1 nuclease activity, fluorogenic DNA substrate; series mostly up to 57.1 µM
# Sequence of Flap endonuclease 1 (Homo sapiens) (P39748 whole entry, looked up): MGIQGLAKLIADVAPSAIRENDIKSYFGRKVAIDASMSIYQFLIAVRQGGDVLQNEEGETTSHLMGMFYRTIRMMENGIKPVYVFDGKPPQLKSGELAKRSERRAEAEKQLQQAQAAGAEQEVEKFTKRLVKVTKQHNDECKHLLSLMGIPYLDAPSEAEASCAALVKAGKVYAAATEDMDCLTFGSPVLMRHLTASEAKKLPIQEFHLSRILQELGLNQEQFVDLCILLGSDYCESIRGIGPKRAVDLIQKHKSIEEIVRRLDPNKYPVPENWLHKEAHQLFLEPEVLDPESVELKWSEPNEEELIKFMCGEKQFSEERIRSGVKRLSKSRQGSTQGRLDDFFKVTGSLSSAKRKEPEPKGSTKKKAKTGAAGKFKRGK
# Method in brief: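 Readings taken at 0 and 15 min after starting the reaction with 50 nM (final) substrate supplied the signal. Compounds had first sat with 10 nM FEN1 reagent for 15 min at room temperature. Values come from Hill-equation concentration-response fits.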
# [14] = biological target: M-phase phosphoprotein 8 (Homo sapiens) (UniProt Q99549); test: qHTS Validation Assay for Inhibitors for MPP8 Chromodomain Interactions with Methylated Histone Tails (AID 488949); conditions: AlphaScreen MPP8 binding to H3K9me3 peptide; series mostly up to 57.1 µM; also: nearly all actives have a fitted effect of over 55% in size; also: potency is read from the fitted curve at half-maximal effect
# Method in brief: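 MPP8 (50 nM) was pre-bound to 50 nM biotinylated H3(1-18)K9me3 peptide in PBS pH 7.4 with 0.01% Tween-20. Compounds were then added for 30 min at room temperature, and complex disruption was read by AlphaScreen with streptavidin donor and nickel-chelate acceptor beads.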
# [15] = biological target: Chromobox protein homolog 1 (Homo sapiens) (UniProt P83916); test: qHTS Validation Assay for Inhibitors of HP1-beta Chromodomain Interactions with Methylated Histone Tails (AID 488953); conditions: HP1-beta chromodomain / methylated histone peptide binding assay; series mostly up to 114 µM;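 also: loss of AlphaScreen luminescence from HP1-beta binding biotinylated H3K9me3 peptide; nearly all actives have a fitted effect of over 50% in size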
# Sequence of Chromobox protein homolog 1 (Homo sapiens) (P83916 whole entry, looked up): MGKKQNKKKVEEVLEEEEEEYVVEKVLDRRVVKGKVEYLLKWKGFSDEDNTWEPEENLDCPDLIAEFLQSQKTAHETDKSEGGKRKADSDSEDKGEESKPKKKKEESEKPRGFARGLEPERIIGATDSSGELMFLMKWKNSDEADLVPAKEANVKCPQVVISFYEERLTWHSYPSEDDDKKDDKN
# Method in brief: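 HP1-beta (50 nM) was preincubated 30 min at room temperature with biotinylated H3(1-18)K9me3 peptide (50 nM) in PBS pH 7.4, 0.01% Tween-20, then with compounds 30 min. AlphaScreen signal was read after streptavidin donor/nickel chelate acceptor beads (10 ug/mL final).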
# [16] = biological target: Methanococcus maripaludis chaperonin (MmCpn) (UniProt Q6LX38); test: High-Throughput Screening for Modulators of Cytosolic Chaperonin Activity: MmCpn Primary Screen (AID 488978); conditions: Purified MmCpn ATPase activity, ADP HTRF detection, 10 min; series mostly up to 76.9 µM;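 also: 50 nM MmCpn enzyme hydrolysing 30 µM ATP at 37 °C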
# Sequence of Methanococcus maripaludis chaperonin (MmCpn) (Q6LX38 1-543): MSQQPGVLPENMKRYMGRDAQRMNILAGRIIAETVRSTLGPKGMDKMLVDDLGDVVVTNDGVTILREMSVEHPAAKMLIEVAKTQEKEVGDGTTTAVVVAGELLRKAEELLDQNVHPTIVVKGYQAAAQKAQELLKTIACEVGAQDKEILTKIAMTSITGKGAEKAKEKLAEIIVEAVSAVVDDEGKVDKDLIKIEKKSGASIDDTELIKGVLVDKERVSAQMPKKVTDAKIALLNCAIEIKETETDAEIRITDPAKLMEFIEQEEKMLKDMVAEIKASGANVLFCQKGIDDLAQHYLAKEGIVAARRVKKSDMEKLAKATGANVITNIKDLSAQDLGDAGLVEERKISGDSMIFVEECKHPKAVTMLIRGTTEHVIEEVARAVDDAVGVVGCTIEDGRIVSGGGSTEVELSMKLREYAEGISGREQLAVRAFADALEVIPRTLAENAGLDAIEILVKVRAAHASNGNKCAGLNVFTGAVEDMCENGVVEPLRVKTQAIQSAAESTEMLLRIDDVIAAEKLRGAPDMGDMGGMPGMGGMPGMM
# Method in brief: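 MmCpn at 50 nM final was preincubated 5 min at RT with compound. ATP was then added at 30 uM final for 10 min at 37 C. ADP formed was detected by Transcreener HTRF (665/590 nm).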
# [17] = biological target: RecQ-like DNA helicase BLM (Homo sapiens) (UniProt P54132); test: qHTS Validation Assay for Inhibitors of Bloom's syndrome helicase (BLM) (AID 2364); conditions: BLM helicase DNA unwinding, fluorescence, in vitro; series mostly up to 57.1 µM
# Method in brief: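 Forked 20-bp duplex substrate (200 nM, TAMRA/BHQ-2) plus 2 mM ATP added after 15 min compound preincubation with 50 nM enzyme, pH 8.0, poly(dI-dC) 2.5 ug/ml. Strand separation followed by fluorescence (525/598 nm) over 2 h, normalized to enzyme-free and DMSO controls.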
# [18] = Validation screen for small molecules that induce DNA re-replication in MCF 10A normal breast cells (AID 463097); conditions: MCF 10A cells, DNA re-replication phenotype imaging; series mostly up to 46.1 µM; also: nearly all actives have a fitted effect of over 60% in size
# Method in brief: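 MCF 10A cells exposed to compound 48 hr at 37 C, 5% CO2, then Hoechst-stained 40 min. Laser-scanning imaging of nuclear DNA content (405 nm ex, 500-530 nm em); re-replication scored as rise in nuclei with elevated fluorescence intensity.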
# [19] = Quantitative high throughput screen for delayed death inhibitors of the malarial parasite plastid, 96 hour incubation (AID 488745); conditions: Plasmodium falciparum growth; series mostly up to 28.7 µM; also: nearly all actives have a fitted effect of over 70% in size
# Method in brief: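 P. falciparum carrying an integrated firefly luciferase reporter, grown in erythrocytes (2% hematocrit, 0.1% parasitemia final) in RPMI 1640/0.5% Albumax, was exposed to compound for 96 h (two generations) at 37 C, 5% CO2. Luminescence decrease indicated growth inhibition.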
# [20] = Quantitative high throughput screen for delayed death inhibitors of the malarial parasite plastid, 48 hour incubation (AID 488752); conditions: Plasmodium falciparum growth; series mostly up to 28.7 µM; also: nearly all actives have a fitted effect of over 65% in size
# Method in brief: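 Erythrocytes infected with P. falciparum carrying an integrated firefly luciferase reporter (2% hematocrit, 0.1% parasitemia final) were exposed to compounds in RPMI 1640/0.5% Albumax for 48 h at 37 C, 5% CO2. Growth inhibition was scored as reduced luminescence.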
SMILES,outcome [1],outcome [2],outcome [3],outcome [4],outcome [5],outcome [6],outcome [7],outcome [8],outcome [9],outcome [10],outcome [11],outcome [12],outcome [13],Potency [14],outcome [15],outcome [16],outcome [17],outcome [18],outcome [19],outcome [20]
CN=C(N)NCCC[C@H](N)C(=O)O,inactive,inactive,inactive,inactive,inactive,inactive,inactive,inactive,inactive,inactive,inactive,inactive,inactive,inactive,inactive,inactive,–,–,–,–
CC(=O)OCC1=C(C(=O)O)N2C(=O)[C@@H](NC(=O)CSc3ccncc3)[C@H]2SC1,–,–,–,–,–,–,–,–,–,–,–,–,–,31.6 µM (active),–,–,inactive,inactive,inactive,inactive
NC(N)=NCc1cccc(I)c1,inactive,inactive,inactive,inactive,inactive,inactive,inactive,–,inactive,–,inactive,inactive,inactive,inactive,inactive,inactive,inactive,inactive,–,inactive
CC(C)(C)NC[C@H](O)COc1nsnc1N1CCOCC1,inactive,inactive,inactive,inactive,inactive,inactive,inactive,inactive,–,–,inactive,inactive,inactive,inactive,inactive,inactive,–,–,–,–
CCOC(=O)[C@H](CCc1ccccc1)N[C@@H](C)C(=O)N1[C@H](C(=O)O)C[C@H]2CCCC[C@@H]21,inactive,inactive,inactive,inactive,inactive,inactive,inactive,inactive,inactive,inactive,inactive,inactive,inactive,inactive,inactive,inactive,–,–,–,–
